PubChem BioAssay (NCATS)
Values joined by “and” are separate entries in the source; they are usually repeats but may differ in a detail not shown here. Equal entries are not always repeated. Inconclusive results are not listed. Where a call stands in place of a potency, no number is given. Active and inactive are the calls of the source. Unless noted, calls follow the shape of the dose curve; as a rule, active = well fitted curve in the direction sought with a large enough effect; inconclusive = small, poorly fitted or top-dose-only effect, or another doubt; inactive = no such curve, though single readings can be large; an effect the other way counts as inactive or inconclusive.

Legend:
[1] = Validation of Assay for Modulators of Lamin A Splicing (AID 1459; active = well fitted curve in the direction sought with a large enough effect in the signal ratio; the % refers to the signal ratio;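 also: cells exposed to compound for two days before reading; ratio rise marks activators and ratio drop marks inhibitors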)
Summary of the method: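 Dual-reporter HeLa S3 line (lamin A-EGFP minigene, DsRed2) treated with compounds 48 hrs, 0.5% DMSO final. Endpoint: EGFP/DsRed2 total intensity ratio from laser-scanning microplate cytometry.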

[2] = molecular target: DNA repair nuclease/redox regulator APEX1 (Homo sapiens) (UniProt P27695); assay: qHTS Validation Assay for Inhibitors of the Human Apurinic/apyrimidinic Endonuclease 1 (APE1) (AID 1705;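 also: TAMRA fluorescence gain over two minutes as APE1 cuts a quenched THF abasic duplex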)
Chain of DNA repair nuclease/redox regulator APEX1 (Homo sapiens) (P27695 whole entry, looked up): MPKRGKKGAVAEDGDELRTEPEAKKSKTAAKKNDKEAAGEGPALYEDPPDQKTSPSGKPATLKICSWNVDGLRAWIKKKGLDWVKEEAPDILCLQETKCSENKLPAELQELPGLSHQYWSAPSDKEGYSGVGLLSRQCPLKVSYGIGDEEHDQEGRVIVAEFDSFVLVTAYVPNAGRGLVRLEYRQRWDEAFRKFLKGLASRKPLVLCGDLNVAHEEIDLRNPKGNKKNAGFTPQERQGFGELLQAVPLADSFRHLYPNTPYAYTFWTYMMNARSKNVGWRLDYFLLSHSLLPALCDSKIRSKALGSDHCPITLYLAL
Summary of the method: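 Substrate: 50 nM final fluorophore/quencher THF-abasic duplex. Enzyme preincubated with compounds 15 min, RT. Progress derived from fluorescence difference, third minus first kinetic read.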

[3] = Counterscreen for APE1 Inhibitors: Fluorescent Dye Displacement Validation Assay (AID 1707)
Summary of the method: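 Signal: ThO fluorescence (ex 480 nm/em 540 nm) on binding 50 nM dsDNA; displacement by test compound reduces it. Conditions: 250 nM dye, 50 mM Tris-HCl pH7.5, 2 mM MgCl2, 50mM NaCl, 0.01% Tween-20.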

[4] = molecular target: Endonuclease 4 (Escherichia coli (strain K12)) (UniProt P0A6C1); assay: Counterscreen for APE1 Inhibitors: qHTS Validation Assay for Inhibitors of Endonuclease IV (AID 1708)
Summary of the method: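 Conditions: 2 nM enzyme, 50 nM TAMRA/BHQ-2 substrate, pH 7.5 Tris buffer with 2 mM MgCl2, RT. Compound preincubation 15 min; readout three fluorescence reads 60 s apart, third-minus-first.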

[5] = qHTS for differential inhibitors of proliferation of Plasmodium falciparum line 7G8 (AID 1815);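 also: parasite growth measured after three days of incubation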; also: potency is read from the fitted curve at half-maximal effect
[6] = qHTS for differential inhibitors of proliferation of Plasmodium falciparum line GB4 (AID 1816); conditions: Potency: Plasmodium falciparum GB4 proliferation inhibition;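 also: parasite growth measured after 72 h incubation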; also: potency is read from the fitted curve at half-maximal effect
[7] = qHTS for differential inhibitors of proliferation of Plasmodium falciparum line 3D7 (AID 1876); also: potency is read from the fitted curve at half-maximal effect
[8] = qHTS for differential inhibitors of proliferation of Plasmodium falciparum line D10 (AID 1877);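 also: parasites grown with compound for 72 h before DNA staining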; also: potency is read from the fitted curve at half-maximal effect
[9] = qHTS for differential inhibitors of proliferation of Plasmodium falciparum line Dd2 (AID 1882); conditions: Potency: Plasmodium falciparum Dd2 proliferation inhibition; also: nearly all actives have a fitted effect of over 65% in size; also: potency is read from the fitted curve at half-maximal effect
Summary of the method: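 SYBR Green DNA fluorescence (ex 485, em 535 nm) after overnight lysis quantifies parasite growth; compound exposure lasted 72 h at 37 C on infected red cells at 2.5% hematocrit, 0.3% parasitemia (final). Artemisinin 0.29 uM and vehicle wells define normalization.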

[10] = qHTS Assay for Lipid Storage Modulators (AID 1519; calls by dose curve); conditions: Drosophila S3 cells, BODIPY lipid droplet/cell ratio, laser cytometry, cells loaded with oleic acid
Summary of the method: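 Cells seeded at 5,000 per well were treated with compounds over a concentration series and loaded with oleic acid (400 uM, as added). Lipid droplet fluorescence (488 nm excitation, 500-530 nm channel) was read by laser-scanning cytometry and normalized to 20 uM Triacsin C.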

[11] = measured here: cell count channel max response
[12] = measured here: lipid channel max response

Compound | outcome [1] | Potency [2] | Potency [3] | Potency [4] | Potency [5] | Potency [6] | Potency [7] | Potency [8] | Potency [9] | activity change, negative = inhibition ([10]; at 57.5 µM (top of the series)) | max response [10, 11] | max response [10, 12] | activity change, negative = inhibition ([10]; at 25.7 µM (top of the series))
N[C@@H](Cc1c[nH]c2ccc(O)cc12)C(=O)O | inactive | inactive | inactive | inactive | inactive | inactive | inactive | inactive | inactive | – | – | – | –
NC(CO)C(=O)NNCc1ccc(O)c(O)c1O (configuration not stated) | inactive | inactive | inactive | inactive | – | inactive | inactive | inactive | inactive | 13.3% (inactive) | 25.8% | 46.4% | –
CC(=O)OCC(CCn1cnc2cnc(N)nc21)COC(C)=O | – | – | – | – | – | – | – | – | – | 8.16% (inactive) | 10.2% | 23.5% | –
CN1CCC(=C2c3ccccc3CC(=O)c3sccc32)CC1 | – | inactive | inactive | inactive | 10 µM (active) | 2.24 µM (active) | 3.55 µM (active) | 4.47 µM (active) | – | 1.94% (inactive) | 0.637% and -29.8% | -3.73% and -28.3% | -3.11% (inactive)
OCCN1CCN(CCCN2c3ccccc3Sc3ccc(C(F)(F)F)cc32)CC1 | – | inactive | inactive | – | – | – | – | – | – | 8.5% (inactive) and -2.13% (inactive) | -9.92% and 24.4% and 4.08% | -13.1% and 36.3% and -0.526% | -3.93% (inactive)
CC(CCc1ccc(O)cc1)NCCc1ccc(O)c(O)c1 (configuration not stated) | inactive | inactive | inactive | inactive | 12.6 µM (active) | 12.6 µM (active) | – | 14.1 µM (active) | – | – | – | – | –
CCOC(=O)C(C)(C)Oc1ccc(Cl)cc1 | inactive | inactive | inactive | inactive | inactive | inactive | inactive | inactive | inactive | – | – | – | –
COc1ccc2c(c1)c(CC(=O)O)c(C)n2C(=O)c1ccc(Cl)cc1 | – | inactive | inactive | inactive | inactive | inactive | inactive | inactive | inactive | 13.5% (inactive) | 4.07% and 38% | -0.937% and 62.5% | 0.248% (inactive)
CC(C(=O)O)c1cccc(C(=O)c2ccccc2)c1 (configuration not stated) | inactive | inactive | inactive | inactive | – | – | – | – | – | – | – | – | –
Cc1ccc(-c2cc(C(F)(F)F)nn2-c2ccc(S(N)(=O)=O)cc2)cc1 | – | – | – | – | – | – | – | – | – | 7.63% (inactive) | 18.8% | 30% | –
COc1cc2nc(N(C)CCCNC(=O)C3CCCO3)nc(N)c2cc1OC (configuration not stated) | – | – | – | – | – | – | – | – | – | 3.93% (inactive) | 5.38% | 20.8% | –
NCCc1cnc[nH]1 | inactive | inactive | inactive | inactive | inactive | inactive | inactive | inactive | inactive | – | – | – | –
NCCS(=O)(=O)O | inactive | inactive | inactive | inactive | inactive | inactive | inactive | inactive | inactive | 4.96% (inactive) and -0.7% (inactive) | -11.2% and -31.9% | 15.8% and -31.4% | –
CC(C)NCC(O)c1ccc(O)c(O)c1 (configuration not stated) | inactive | inactive | inactive | inactive | inactive | – | inactive | – | inactive | 4.99% (inactive) and 0.312% (inactive) and 1.86% (inactive) | 14.1% and -2.95% and -6.8% | 18.9% and -2.86% and -5.68% | –
O=C1N(c2ccccc2)c2ccccc2C1(Cc1ccncc1)Cc1ccncc1 | inactive | inactive | inactive | inactive | 8.91 µM (active) | 12.6 µM (active) | – | – | inactive | – | – | – | –
Cn1cnc2c1c(=O)[nH]c(=O)n2C | inactive | inactive | inactive | inactive | inactive | inactive | inactive | inactive | inactive | -1.44% (inactive) and 2.73% (inactive) | -1.67% and 17.8% and 14.4% | -0.915% and 15.2% and 17.5% | -1.11% (inactive)
O=C(CCCN1CCC(O)(c2ccc(Cl)cc2)CC1)c1ccc(F)cc1 | – | inactive | inactive | inactive | – | – | – | – | – | 7.71% (inactive) | -8.83% and 9.42% | -10.1% and 21.7% | 0.51% (inactive)
CN1CCN(C2=Nc3cc(Cl)ccc3Nc3ccccc32)CC1 | inactive | inactive | inactive | inactive | – | – | – | – | – | – | – | – | –
Nc1nnc(-c2cccc(Cl)c2Cl)c(N)n1 | inactive | inactive | inactive | inactive | inactive | – | – | inactive | inactive | 1.91% (inactive) | 18.9% | 20.6% | –
COc1ccccc1OCCNCC(O)COc1cccc2[nH]c3ccccc3c12 (configuration not stated) | – | – | – | – | – | – | – | – | – | 6.43% (inactive) | 5.72% | 13% | –
CN(C)C(=N)N=C(N)N | – | – | – | – | – | – | – | – | – | 9.29% (inactive) | 14.6% and 3.67% | 15.2% and 21.7% | 1.15% (inactive)
Clc1ccc2c(c1)C(N1CCNCC1)=Nc1ccccc1O2 | inactive | inactive | inactive | – | 7.08 µM (active) | 5.62 µM (active) | – | – | 11.2 µM (active) | 3.92% (inactive) and 1.18% (inactive) | -3.99% and 1.39% and 11.5% | -7.98% and 5.5% and 12.2% | -5.1% (inactive)
COc1ccccc1OCC(O)CN1CCN(CC(=O)Nc2c(C)cccc2C)CC1 (configuration not stated) | inactive | inactive | inactive | inactive | – | – | inactive | inactive | inactive | 13.2% (inactive) | 8.98% | 24.1% | –
